Shown is part of a subset that was picked to be rich in hits.
T cruzi growth-1: blocks T. cruzi growth in NIH3T3 culture | T. cruzi beta-gal in NIH3T3, GalScreen luminescence, 90 h | inhibition, % at 8.34 µM | 77,000 compounds, 5.9% hits;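 active = mean inhibition above about 93%, with at least 55% of replicates each passing it, limit read from the data, passing the limit was not always enough; inconclusive = only one of those two conditions holds; inactive = neither condition holds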
C diff HTS: C. difficile growth inhibition | Clostridium difficile clinical isolate growth, OD600, 24 h; stronger effect = lower value | 86,000 compounds, 0.25% hits | growth activity, negative = inhibition, % at 16 µg/mL (by protocol) | AID 1259249;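 active = mean growth activity at or below -80% and every replicate also at or below -80%; inconclusive = mean at or below -80% but some replicate above -80%; inactive = mean growth activity above -80%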;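 note: 0% = DMSO wells and -100% = levofloxacin 16 µg/mL wells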
T cruzi growth-2: inhibitors of T. cruzi proliferation. inhibition, % at 8.35 µM. 5,600 compounds, 72% hits. AID 651739. shares compounds with T cruzi growth-1. T. cruzi beta-gal in NIH3T3, GalScreen luminescence, 90 h;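 active = mean replicate inhibition above about 95% and at least 55% of replicates individually reaching it, limit read from the data; inconclusive = only one of the two criteria is met; inactive = neither criterion is met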
T cruzi growth-3: blocks T. cruzi growth in NIH3T3 host cells. shares compounds with T cruzi growth-1. T. cruzi beta-gal in NIH3T3, GalScreen luminescence, 90 h. 5,600 compounds, 21% hits. inhibition, % at 2.09 µM;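 active = mean inhibition above about 95%, with at least 55% of replicates also reaching it, limit read from the data; inconclusive = meets just one of the two conditions; inactive = meets neither condition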;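 note: plate controls were neutral control median for no effect and positive control median for full effect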
3T3 cytotox: NIH/3T3 (mouse) viability loss | AID 651742 | NIH/3T3 viability, CellTiter-Glo ATP luminescence, 90 h | cytotoxicity (signal decrease), % at 8.35 µM | 5,600 compounds, 14% hits | shares compounds with T cruzi growth-1;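 active = mean signal decrease across replicates above about 35% based on untreated-well scatter, with enough replicates individually passing, limit read from the data; inconclusive = no rule stated though some were filed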;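 note: 0% = median of neutral control wells and 100% = median of positive control wells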
3T3 cytotox 2: cytotoxicity in mouse NIH/3T3 fibroblasts; 5,600 compounds, 56% hits; inhibition, % at 24.9 µM; shares compounds with T cruzi growth-1; NIH/3T3 viability, CellTiter-Glo ATP luminescence, 90 h; AID 651744;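 active = mean loss of cell viability signal at or above a set limit, and enough replicates individually reaching it; inconclusive = meets only the mean limit or only the replicate share; inactive = meets neither condition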;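 note: 0% = median of neutral control wells and 100% = median of positive control wells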
Numbers without * were called inactive; ? = inconclusive; · = no result given.

SMILES | T cruzi growth-1 | C diff HTS | T cruzi growth-2 | T cruzi growth-3 | 3T3 cytotox | 3T3 cytotox 2
Cc1cc(C(=O)Nc2cccc3c2O[C@@H](CN(C)Cc2ccc(Oc4ccccc4)cc2)[C@H](C)CN([C@H](C)CO)C3=O)n(C)n1 | 104.5* | 1.1 | 103.8* | 58.9 | 15.1 | 104.3*
C[C@@H]1CN([C@H](C)CO)C(=O)CCCn2nncc2CO[C@@H]1CN(C)Cc1ccc2cccnc2c1 | -0.6 | · | · | · | · | ·
CO[C@@H]1CN(C)C(=O)c2ccc(NC(=O)c3cnccn3)cc2OC[C@@H](C)N(C(C)=O)C[C@@H]1C | 36.2 | -3.8 | · | · | · | ·
CN(C)C(=O)c1cccc(-c2ccc([C@@H]3[C@@H](CO)N4CCCCN(S(C)(=O)=O)C[C@H]34)cc2)c1 | -29.6 | -5.4 | · | · | · | ·
OC[C@H]1[C@@H](c2ccc(-c3ccccc3F)cc2)[C@H]2CN(Cc3cccnc3)CCCCN21 | 54.4 | -0.9 | · | · | · | ·
O=S(=O)(c1ccc(F)cc1)N1CC[C@H]2[C@H](CO)Nc3ccc(-c4ccccc4F)cc3[C@H]21 | 25.6 | -19.9 | · | · | · | ·
C[C@H](CO)N1C[C@H](C)[C@H](CN(C)Cc2ccc3c(c2)OCO3)OCCCC[C@H](C)Oc2ccc(NS(=O)(=O)c3ccc(F)cc3)cc2C1=O | 112.4* | · | 110.0* | 48.0 | 7.5 | 58.8*
Cc1noc(C)c1S(=O)(=O)Nc1ccc2c(c1)C(=O)N([C@H](C)CO)C[C@@H](C)[C@H](CN(C)Cc1ccc(C(F)(F)F)cc1)OCCCC[C@H](C)O2 | 94.7 | 9.5 | · | · | · | ·
O=C(C[C@@H]1C[C@H]2c3cc(NS(=O)(=O)c4ccc(F)cc4)ccc3O[C@H]2[C@H](CO)O1)N1CCc2ccccc2C1 | ? | -6.5 | 83.2 | 26.7 | 18.1 | 20.1
C/C=C/c1ccc2c(c1)O[C@@H](CN(C)Cc1cccnc1)[C@H](C)CN([C@@H](C)CO)S2(=O)=O | 105.7* | -5.3 | 101.0* | 82.2 | 38.2* | 69.6*
C/C=C/c1ccc2c(c1)O[C@H](CN(C)C(=O)Nc1ccc(F)cc1)[C@H](C)CN([C@@H](C)CO)S2(=O)=O | 77.2 | 5.6 | · | · | · | ·
C[C@H](CO)N1C[C@H](C)[C@H](CN(C)S(=O)(=O)c2ccccc2)OCCCC[C@H](C)Oc2ccc(NC(=O)Nc3ccccc3)cc2C1=O | 100.0* | · | 107.9* | 65.1 | -10.3 | 54.3*
C[C@@H]1CN([C@@H](C)CO)C(=O)c2cccc(NC(=O)C3CCCCC3)c2O[C@@H]1CN(C)Cc1ccc(C(=O)O)cc1 | 22.9 | 2.8 | · | · | · | ·
Cc1noc(C)c1NC(=O)Nc1cccc2c1O[C@@H](CN(C)Cc1ccncc1)[C@H](C)CN([C@H](C)CO)C2=O | 42.9 | -0.4 | · | · | · | ·
Cc1noc(C)c1NC(=O)N1C[C@@H](O)COC[C@H]2O[C@H](CC(=O)NCC3CC3)CC[C@@H]21 | 101.1* | -1.0 | 36.4 | 31.0 | -11.2 | -13.6
N#C[C@H]1[C@H](c2ccc(C#CC3CCCCC3)cc2)[C@@H](CO)N1S(=O)(=O)c1ccccc1 | 91.9 | -11.9 | · | · | · | ·
C[C@@H]1CN([C@@H](C)CO)C(=O)c2cc(NC(=O)Nc3ccc4c(c3)OCO4)ccc2O[C@@H]1CN(C)Cc1ccc(Cl)c(Cl)c1 | ? | · | 97.5* | 94.6 | 56.6* | 89.6*
CC(C)(C)[S@](=O)N1Cc2cc(C(=O)NCCc3ccncc3)nc(-c3cccc(-c4ccc(C#N)cc4)c3)c2[C@@H]1CCO | 97.0* | · | 112.3* | 90.8 | 46.1* | 38.5*
Cc1noc(C)c1NC(=O)N1C[C@H](O)COC[C@H]2O[C@@H](CC(=O)NCC3CC3)CC[C@@H]21 | 3.8 | -5.1 | · | · | · | ·
C[C@@H]1CN([C@@H](C)CO)C(=O)c2cc(NC(=O)NC3CCCCC3)ccc2O[C@@H]1CN(C)Cc1ccc(Cl)c(Cl)c1 | ? | 5.1 | 96.8* | 9.7 | 28.2 | 27.2
C[C@H](CO)N1C[C@H](C)[C@@H](CN(C)Cc2ccccc2)Oc2cc(-c3ccccc3)ccc2S1(=O)=O | 66.8 | 15.1 | · | · | · | ·
COc1cccc(S(=O)(=O)N(C)C[C@H]2OCc3ccccc3-c3ccccc3C(=O)N([C@H](C)CO)C[C@@H]2C)c1 | ? | 1.2 | 82.2 | 7.2 | -16.2 | 16.1
COc1ccc(NC(=O)N[C@@H]2CC[C@@H](CCn3cc(-c4ccccc4F)nn3)O[C@H]2CO)cc1 | -2.3 | -3.7 | · | · | · | ·
CC(C)NC(=O)Nc1ccc2c(c1)C(=O)N([C@@H](C)CO)C[C@@H](C)[C@@H](CN(C)C(=O)Nc1ccccc1)OCCCC[C@H](C)O2 | 36.2 | 7.5 | · | · | · | ·
Cc1ccc(S(=O)(=O)Nc2ccc3c(c2)C(=O)N([C@H](C)CO)C[C@H](C)[C@H](CN(C)S(=O)(=O)c2ccc(Cl)cc2)OCCCC[C@H](C)O3)cc1 | 112.3* | 4.7 | 99.5* | 107.5* | 10.4 | 7.9
SMILES | T cruzi growth-1 | C diff HTS | T cruzi growth-2 | T cruzi growth-3 | 3T3 cytotox | 3T3 cytotox 2
C[C@H]1CCCCO[C@@H](CN(C)C(=O)NC2CCCCC2)[C@@H](C)CN([C@@H](C)CO)C(=O)c2cc(NS(=O)(=O)c3ccccc3)ccc2O1 | 102.5* | 5.3 | 79.9 | 35.9 | 10.2 | 11.1
COc1ccccc1-c1cnc2c(c1)C(=O)N([C@H](C)CO)C[C@@H](C)[C@@H](CN(C)Cc1ccccc1)O2 | 92.3 | 4.7 | · | · | · | ·
O=C(C1CCC1)N1CC2(C1)[C@@H](c1ccccc1)[C@@H](CO)N2Cc1ccc(Cl)cc1 | · | 9.0 | · | · | · | ·
Cc1noc(C)c1S(=O)(=O)Nc1ccc2c(c1)C(=O)N([C@H](C)CO)C[C@@H](C)[C@H](CN(C)Cc1ccc(C(F)(F)F)cc1)OCCCC[C@@H](C)O2 | 106.2* | 7.8 | 88.3 | 111.8* | 25.1 | 105.4*
C[C@H](CO)N1C[C@H](C)[C@H](CN(C)Cc2cccnc2)Oc2cc(/C=C/c3ccccc3)ccc2S1(=O)=O | 106.7* | 12.5 | 100.4* | 96.7* | ? | 31.3*
C[C@@H]1CN([C@H](C)CO)C(=O)c2cc(-c3ccc(C#N)cc3)cnc2O[C@@H]1CN(C)Cc1ccccn1 | 87.9 | 0.7 | · | · | · | ·
C[C@@H]1CN([C@H](C)CO)S(=O)(=O)c2ccc(-c3cccc(C#N)c3)cc2O[C@H]1CN(C)C(=O)c1ccc(F)cc1 | 78.2 | -4.2 | · | · | · | ·
C[C@@H]1CN([C@@H](C)CO)S(=O)(=O)c2ccc(C3=CCCCC3)cc2O[C@H]1CN(C)C(=O)C1CCC1 | 27.8 | 2.1 | · | · | · | ·
C[C@@H]1CN([C@@H](C)CO)C(=O)c2cc(NS(=O)(=O)c3ccc(Cl)cc3)ccc2O[C@@H](C)CCCCO[C@H]1CN(C)Cc1ccccc1 | 108.7* | 2.4 | 109.0* | 107.0* | 17.0 | 88.0*
C[C@H]1CN([C@@H](C)CO)S(=O)(=O)c2ccc(-c3cccc(C#N)c3)cc2O[C@H]1CN(C)C(=O)Nc1cc(F)ccc1F | · | 3.8 | · | · | · | ·
CC(C)CC#Cc1ccc2c(c1)O[C@@H](CN(C)C(=O)C1CC1)[C@@H](C)CN([C@@H](C)CO)S2(=O)=O | 91.8 | · | · | · | · | ·
C[C@H](CO)N1C[C@H](C)[C@@H](CN(C)S(=O)(=O)c2ccccc2F)Oc2cc(C#Cc3cccc(F)c3)ccc2S1(=O)=O | 106.6* | 13.4 | 98.8* | 116.0* | 26.3 | 42.5*
COc1ccc(S(=O)(=O)N(C)C[C@@H]2OCCCC[C@@H](C)Oc3ccc(NC(=O)Nc4ccccc4)cc3C(=O)N([C@H](C)CO)C[C@@H]2C)cc1 | 10.2 | 3.4 | · | · | · | ·

Screening data: PubChem BioAssay, Broad Institute
